Screening results: PubChem BioAssay, National Center for Advancing Translational Sciences (NCATS)
GAA inh = blocks human lysosomal alpha-glucosidase; purified human GAA, 4-MU-alpha-glucoside fluorescence; 200,000 compounds, 0.005% hits; P10253; Potency, µM (titrated, usually from 76.9 µM), inactives show at the highest dose activity change, negative = inhibition, actives largely listed as inhibitors;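 further: potency means the concentration at half of the fitted maximal effect; plate controls were uninhibited enzyme wells for no effect and no-enzyme background for full effect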
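Compounds are titrated up to 77 uM against 4 nM human enzyme. Substrate 4-methylumbelliferyl-alpha-D-pyranoside (400 uM) reacts 20 min at room temperature in pH 5.0 buffer; liberated 4-methylumbelliferone is read at 440 nm.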
GLA spleen mod = alpha-galactosidase A (human) modulation; P06280; human spleen homogenate, 4MU-alpha-Gal fluorescence, 40 min; Potency, µM (highest dose often 80 µM), for inactives: at the highest dose activity change, negative = inhibition, hits mostly inhibitors; 240,000 compounds, 0.008% hits;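 further: potency means the concentration at half of the fitted maximal effect; 0% = enzyme with vehicle and -100% = no enzyme basal signal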
Target sequence (P06280 32-429 limits assumed): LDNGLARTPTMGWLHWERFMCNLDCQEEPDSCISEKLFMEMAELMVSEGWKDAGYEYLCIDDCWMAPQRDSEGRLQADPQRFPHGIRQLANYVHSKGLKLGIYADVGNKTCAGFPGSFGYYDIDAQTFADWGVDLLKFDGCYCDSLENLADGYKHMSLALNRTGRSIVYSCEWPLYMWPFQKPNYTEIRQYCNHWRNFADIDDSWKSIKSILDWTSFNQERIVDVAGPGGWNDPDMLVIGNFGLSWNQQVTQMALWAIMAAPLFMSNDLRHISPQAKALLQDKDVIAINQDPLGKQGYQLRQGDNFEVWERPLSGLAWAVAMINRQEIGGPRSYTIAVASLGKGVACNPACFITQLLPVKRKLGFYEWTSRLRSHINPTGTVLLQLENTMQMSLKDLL
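Fluorogenic readout (Ex 365/Em 440 nm) of 4-methylumbelliferone released from 1 mM 4-MU-alpha-galactoside by spleen homogenate, 40 min at 37C, pH 5.0. Data normalized to no-enzyme and enzyme controls; Hill-equation AC50 from compound titrations.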
GLA inh pH 4.5 = alpha-galactosidase A (human) inhibition, pH 4.5; activity change, negative = inhibition, % at 105 µM; 230,000 tested, under 10 active; purified enzyme, 4-MU-alpha-Gal fluorescence, pH 4.5; P06280;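 further: 0% = full activity with enzyme and -100% = basal without enzyme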
N370S GC mod = N370S glucocerebrosidase modulation, Gaucher chaperone candidate; P04062; N370S GC spleen homogenate, 4MU-glucoside fluorescence; Potency, µM (series often up to 59.4 µM), without a hit: top-dose activity change, negative = inhibition, hits mostly inhibitors; 330,000 compounds, 0.092% hits;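 further: potency means the concentration at half of the fitted maximal effect; 0% = full enzyme activity and -100% = no enzyme basal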
GAA glycogen = alters human alpha-glucosidase cleavage of glycogen; Potency, µM (doses to about 76.4 µM), without a hit: at the highest dose activity change, negative = inhibition, actives largely listed as inhibitors; P10253; 300,000 compounds, 0.38% hits; AID 2100; recombinant GAA, glycogen substrate, Amplex Red glucose oxidase fluorescence;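 further: potency means the concentration at half of the fitted maximal effect; 0% = full enzyme reaction and -100% = no-enzyme basal signal; the screen sought inhibitors and activators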
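Natural-substrate format: glycogen cleavage by 4 nM human enzyme, glucose read by Amplex Red coupling (Ex 573, Em 610 nm). Normalized to enzyme and no-enzyme controls.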
aGlu spleen mod = lysosomal alpha-glucosidase (human) modulation; P10253; human spleen homogenate, 4-MU-alpha-glucoside fluorescence; Potency, µM (highest dose often 79.9 µM), for the others: at the highest dose activity change, negative = inhibition, hits mostly inhibitors; 240,000 compounds, 0.006% hits; AID 2112;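 further: potency means the concentration at half of the fitted maximal effect; 0% = enzyme with vehicle and -100% = no enzyme basal signal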
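Compounds were titrated against alpha-glucosidase in spleen homogenate at pH 5.0, with 1 mM 4-methylumbelliferyl substrate for 40 min at 37 C. Reactions were quenched with pH 10 NaOH/glycine and fluorescence measured.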
* = called active by the depositor; ? = inconclusive; nt = not tested or not shown; ! = not active in a repeat; [ ] = remark or other dose. A selection: hits, their analogues and other compounds. The true share with any hit is near 0.41%. The call rests on the fitted dose curve; in most records, active means well fitted curve in the direction sought with a large enough effect; inconclusive means small, poorly fitted or top-dose-only effect, or another doubt; inactive means no such curve, though single readings can be large; an effect the other way counts as inactive or inconclusive.

SMILES	GAA inh	GLA spleen mod	GLA inh pH 4.5	N370S GC mod	GAA glycogen	aGlu spleen mod
Cc1cccc(N/C=C/C(=C(C#N)C#N)N(C)C)c1	-2%	2%	-2	7%	1%	-15%
CC(=O)c1cccc(NC(=O)Cn2cc(C(=O)c3cccc(Cl)c3)c(=O)c3ccc(C)nc32)c1	nt	nt	nt	nt	8%[76.3 µM]	nt
Cc1ccccc1Nc1c(N)c(=O)oc2ccccc12	3%	-2%	-7	-3%	18µM*	-4%
Cc1ccc(S(=O)(=O)Nc2cc(C)c(O)cc2C)cc1	4%	5%	3	-9%	3.5µM*	3%
COCCn1c(NC(=S)NC(=O)C2CC2)cc(=O)[nH]c1=O	6%	4%	10	-2%	31µM*	7%
CC1Sc2ccc(S(=O)(=O)CCC(=O)Nc3ccc(C(C)C)cc3)cc2NC1=O (stereo not drawn)	nt	nt	nt	6.3µM*	nt	nt
Oc1ccc(Br)cc1/C=N/n1c(-c2ccccc2)n[nH]c1=S	nt	nt	nt	-2%	nt	nt
COc1ccccc1N(C(=O)CCl)c1cn(C(C)=O)c2ccccc12	nt	-8%	-5	5%	-2%	-3%
COc1cccc(CCNC(=O)c2ccc(Cn3c(SCc4ccccc4)nc4cccnc43)cc2)c1	nt	nt	nt	nt	-11%[76.3 µM]	nt
O=C(/C=C/Nc1ccccc1)c1ccccc1	1%	1%	1	-2%	9%	3%
CC1=C(c2ccc(C)cc2)S(=O)(=O)N=C1N1CCN(c2ccccc2)CC1	nt	nt	nt	nt	-3%[76.3 µM]	nt
CNc1nc2c3ccccc3n(C(C)=O)c2s1	0%	0%	-4	3%	25µM*	5%
Cc1ccc2nc(-c3cccnc3)c(Nc3ccc(C(C)C)cc3)n2c1	nt	nt	nt	nt	-9%[76.3 µM]	nt
Nc1nc(C2CC2)c(Sc2sc(N)nc2C2CC2)s1	5%	0%	-4	-13%	6.3µM*	2%
COc1cccc(N2C(=O)CC(Nc3ccc(N4CCOCC4)cc3)C2=O)c1 (stereo not drawn)	0%	8%	2	-4%	3.5µM*	-7%
C#CCOCCOCCOCCNc1nc(N2CCN(C(=O)CCCCCCCCCCNC(=O)[C@H](CCC(=O)O)n3cc(CCCCCN)nn3)CC2)nc(N2CCN(C(=O)CCCCCCCCCCNC(=O)[C@@H]([C@H](C)O)n3cc(C)nn3)CC2)n1	nt	nt	nt	-21%	nt	nt
CCN(CC)c1cc(Cl)c2nonc2c1N	nt	7%	-10	2%	?	-2%
COC(=O)c1[nH]c2cc(OC)c(OC)cc2c1NC(=O)Oc1ccccc1	?	4%	-2	-6%	35µM*	-3%
Cc1ccc(Nc2nc(-c3c(C)nc4ccccn34)cs2)cc1	-7%	9%	-7	-10%	28µM*	6%
CO[C@@H]1COC(=O)C/C=C\[C@@H](C)COC(=O)[C@H](COCc2ccccc2)NC(=O)C/C=C\[C@H]1C	nt	-7%[17.5 µM]	nt	5%[12.8 µM]	nt	-2%[17.4 µM]
Cc1ccc2oc(C(=O)Nc3ccc(S(=O)(=O)N4CCCCC4C)cc3)cc(=O)c2c1 (stereo not drawn)	nt	nt	nt	nt	7.1µM*	nt
CCOc1ccc(-c2cc3nc(C4CCN(C(=O)OC(C)(C)C)CC4)c(C(=O)Nc4ccc(C)cc4C)cn3n2)cc1	nt	nt	nt	nt	35µM*	nt
CN(C)C(/C=C/Nc1ccc(O)cc1)=C(C#N)C#N	-11%	-3%	8	-4%	7.9µM*	-2%
COc1cc(CNCCc2c[nH]c3ccccc23)ccc1OCc1ccc(F)cc1	-2%	-9%	-11	16µM*	2%	-5%
Cc1cc(NS(=O)(=O)c2ccccc2)cc(Cl)c1O	-11%	3%	0	1%[2.35 µM]	20µM*	-2%
SMILES	GAA inh	GLA spleen mod	GLA inh pH 4.5	N370S GC mod	GAA glycogen	aGlu spleen mod
CCC(C)c1ccc(O)c(N)c1 (stereo not drawn)	-4%	13%	5	-4%	25µM*	9%
O=c1c(O[C@@H]2O[C@H](CO)[C@@H](O)[C@H](O)[C@H]2O)c(-c2ccc(O)cc2)oc2cc(O)cc(O)c12	nt	-11%	nt	-17%	nt	-8%
COc1ccc(N/C(C)=C/C(=O)c2ccccc2)cc1	-11%	1%	-1	12%	-25%	-1%
CCN1C(=O)[C@H]2[C@H]3[C@H](O)[C@H](O)C/C(=N/NC(=O)OCc4ccccc4)[C@H]3CC[C@@H]2C1=O	nt	-11%[17.5 µM]	nt	5%[12.8 µM]	nt	-1%[17.4 µM]
CC(=O)OC1CC(C)OC(C)O1 (stereo not drawn)	nt	0%	nt	15%	nt	-7%
O=C(CN1C(=O)c2ccccc2S1(=O)=O)c1ccc(O)c(O)c1	nt	-2%	3	-6%	14µM*	0%
CC(C)C[C@H](N)C(=O)N[C@H](C(=O)N[C@@H](CCCN=C(N)N)C(=O)N[C@H](CS)C(=O)NCC(=O)N[C@@H](CCCCN)C(=O)N[C@@H](Cc1cnc[nH]1)C(=O)N[C@@H](CO)C(=O)N[C@@H](CCCN=C(N)N)C(=O)O)C(C)C	nt	0%	nt	-4%	nt	4%
O=C(NC1CCCC1)C(c1ccncc1)N(Cc1cccs1)C(=O)c1csnn1 (stereo not drawn)	-10%	-6%	-4	2%	20µM*	5%
CCOc1cc(/C=N/Nc2nn3cnnc3c3ccccc23)ccc1O	nt	-1%	-4	-6%	?	-1%
COc1ccc(C(=O)/C=C(\C)Nc2ccc3c(c2)OCO3)cc1	-13%	0%	-2	7%	35µM*	3%
CCOC(=O)c1[nH]c2ccc(OC)cc2c1NS(=O)(=O)c1ccc(OC)cc1OC	-1%	-6%	2	9%	13µM*	-11%
CCOC(=O)c1[nH]c2ccc(OC)cc2c1NC(=S)N1CCN(C(=O)OCC)CC1	1%	-1%	2[21.1 µM]	4%	?	-4%
CCOC(=O)c1oc2c(O)c(O)ccc2c(=O)c1-c1nncn1-c1ccccc1	-12%	0%	-8	-7%	35µM*	-6%
Nc1cc(C(=O)O)ccc1Nc1ccc(F)c(F)c1	-6%	5%	0	-4%	12µM*	3%
O=C(CN1CC(=O)Oc2ccccc21)OCC(=O)c1cccc(Br)c1	5%	12%	2	-18%	8.8µM*	-3%
C(=N\Nc1ccc2ccccc2n1)/c1ccc2c(c1)OCCO2	?	-4%	-4	0%	-29%	-1%
O=C(O)c1ccc(-c2ccc3cc(C45CC6CC(CC(C6)C4)C5)c(O)cc3c2)cc1	nt	-7%	nt	-8%	nt	2%
CSc1ccccc1NC(=O)CN(C)CC(=O)NCc1ccccc1	1%	35µM*	12	29%	5%	?
COc1ccc(Cl)cc1C(=O)Nc1sc2c(c1C(=O)OC(C)C)CCCC2	nt	nt	nt	nt	9%[76.3 µM]	nt
Cc1ccc(-n2c(=O)c3ccc(C(=O)NCc4ccco4)cc3n(Cc3ccccc3C#N)c2=O)cc1	4%	5%	-4	-9%	32µM*!	-8%
Cc1ccc(Nc2nc(-c3c(C)nc4ncccn34)cs2)cc1	4%	-3%	-6	-12%	?	-5%
